In PubChem BioAssay (EPA / NIEHS) one finds outcome and AC50 data, which are given here for ten molecules.

Values joined by “and” are separate entries in the source; they are usually repeats but may differ in a detail not shown here. Identical values can stand only once. Inconclusive results are not listed. Active and inactive are the calls of the source. Rule for the calls, unless noted: active = hit-call score of the fitted dose curve at least 0.9, where 1 is the maximum; inconclusive = response in the unintended direction; inactive = score below 0.9.

Assay [1] is described as follows: TOX21_p53_BLA_p2_viability: Viability Assessment in the Tox21 HCT-116 p53 Agonism Beta-lactamase Assay, Phase 2 (AID 2283591).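 Note: actives lower the ATP signal meaning cytotoxicity.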 Put shortly:
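Cytotoxicity readout: CellTiter-Glo ATP luminescence, 30 min at room temperature, after the beta-lactamase read. Cells were HCT116 exposed 16 h at 37C to compounds pin-transferred at 217-fold dilution from DMSO stocks.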

The target in assay [2] is Cellular tumor antigen p53 (Homo sapiens) (UniProt P04637). Kind of assay: TOX21_p53_BLA_p2_ratio: Tox21 HCT-116 p53 Agonism Beta-lactamase Assay, Ratio, Phase 2 (AID 2283592). Put shortly:
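Read-out is the blue/green (460/530 nm, 405 nm excitation) ratio after 2 h CCF4-AM loading, fitted as gain versus DMSO. Compounds, pinned at 217-fold dilution from DMSO stocks, stayed 16 h on HCT-116 beta-lactamase reporter cells seeded 5 h earlier.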

Assay [3] is described as follows: TOX21_p53_BLA_p3_viability: Viability Assessment in the Tox21 HCT-116 p53 Agonism Beta-lactamase Assay, Phase 3 (AID 2283593).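 Note: cells exposed to compound for 16 h before reading.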 The essentials: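 Cellular ATP was quantified by CellTiter-Glo luminescence, read after 30 min at room temperature. Beforehand, HCT116 cells (4000/well) received compound 5 h post-seeding, 217-fold diluted from DMSO, then incubated 16 h at 37C.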

The target in assay [4] is Cellular tumor antigen p53 (Homo sapiens) (UniProt P04637). Kind of assay: TOX21_p53_BLA_p3_ratio: Tox21 HCT-116 p53 Agonism Beta-lactamase Assay, Ratio, Phase 3 (AID 2283596). The essentials:
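Cells were seeded at 4000/well, rested 5 h at 37C, then dosed with DMSO compound solutions (217-fold dilution) for 16 h. CCF4-AM substrate was loaded for 2 h at room temperature, and the 460/530 nm emission ratio was fitted for gain of signal versus DMSO.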

Assay [5] in a line: TOX21_p53_BLA_p4_viability: Viability Assessment in the Tox21 HCT-116 p53 Agonism Beta-lactamase Assay, Phase 4 (AID 2283597).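 Note: hits lower the luminescence signal meaning cytotoxicity.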 Put shortly: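 Cytotoxicity as reduced cellular ATP (CellTiter-Glo luminescence, 30 min room temperature), measured in the same wells following the CCF4 FRET p53 reading. Human HCT-116 cells received compounds in DMSO (217-fold dilution) for 16 h.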
In assay [6] the target is Cellular tumor antigen p53 (Homo sapiens) (UniProt P04637). Kind of assay: TOX21_p53_BLA_p5_ratio: Tox21 HCT-116 p53 Agonism Beta-lactamase Assay, Ratio, Phase 5 (AID 2283599). The essentials: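 Beta-lactamase reporter ratio (blue 460 nm over green 530 nm, 405 nm excitation) after 2 h CCF4-AM loading, in HCT-116 cells exposed 16 h at 37 C to compounds pinned at 217-fold dilution. Increases relative to DMSO baseline scored.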
Cellular tumor antigen p53 (Homo sapiens), sequence (P04637 whole entry, looked up): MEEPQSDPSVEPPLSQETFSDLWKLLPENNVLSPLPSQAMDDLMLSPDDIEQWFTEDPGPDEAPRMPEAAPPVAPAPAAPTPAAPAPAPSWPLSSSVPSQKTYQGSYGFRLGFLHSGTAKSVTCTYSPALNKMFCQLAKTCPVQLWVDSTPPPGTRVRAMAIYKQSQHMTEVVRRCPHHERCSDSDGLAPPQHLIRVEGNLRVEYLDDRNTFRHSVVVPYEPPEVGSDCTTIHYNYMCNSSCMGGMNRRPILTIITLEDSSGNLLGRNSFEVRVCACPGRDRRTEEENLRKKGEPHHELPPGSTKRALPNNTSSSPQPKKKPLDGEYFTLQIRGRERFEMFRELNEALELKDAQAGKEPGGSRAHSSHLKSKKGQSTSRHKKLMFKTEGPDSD

Assay [7] in a line: TOX21_p53_BLA_p5_viability: Viability Assessment in the Tox21 HCT-116 p53 Agonism Beta-lactamase Assay, Phase 5 (AID 2283600). Put shortly:
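Viability came from CellTiter-Glo ATP luminescence, read after 30 min at room temperature. Before this, HCT-116 p53-bla cells (4000/well) had 16 hours of compound exposure at 37C, with DMSO stocks diluted 217-fold on transfer.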

The target of assay [8] is Cellular tumor antigen p53 (Homo sapiens) (UniProt P04637). Kind of assay: TOX21_p53_BLA_p4_ratio: Tox21 HCT-116 p53 Agonism Beta-lactamase Assay, Ratio, Phase 4 (AID 2283601). The essentials: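 Signal is the blue/green (460nm/530nm) ratio of cleaved versus uncleaved CCF4-AM substrate, read after 2 h substrate loading. Cells were HCT116 carrying the p53-responsive beta-lactamase reporter, dosed 16 h at 37C, 5% CO2; CellTiter-Glo measured in parallel.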

Assay [9] in a line: CCTE_Harrill_HTTr_Viability_MCF7: CCTE's 6-hour Cell Viability Assessment for the High-Throughput Transcriptomics (HTTr) Platform, in MCF-7 cells cultured in DMEM + 10% fetal bovine serum, Harrill Lab (AID 2284010; active = hit-call score of the fitted dose curve at least 0.9, where 1 is the maximum; inactive = score below 0.9). Put shortly:
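Propidium iodide exclusion, imaged by high-content analysis, gauged viability after a six-hour exposure across eight concentrations. Cells were MCF-7 grown in DMEM with 10% fetal bovine serum; fits run in both directions against DMSO.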

A short description of assay [10]: CCTE_Harrill_HTTr_Apoptosis_MCF7: CCTE's 6-hour Apoptosis Assessment for the High-Throughput Transcriptomics (HTTr) Platform, in MCF-7 cells cultured in DMEM + 10% fetal bovine serum, Harrill Lab (AID 2284011; active = hit-call score of the fitted dose curve at least 0.9, where 1 is the maximum; inactive = score below 0.9). Put shortly:
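High-content imaging of CellEvent Caspase 3/7 Green signal follows a six-hour exposure, with eight concentrations per chemical. MCF-7 cells grown in DMEM plus 10% fetal bovine serum; activity fitted in both directions against DMSO.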

The target of assay [11] is PGR (gene 5241) (UniProt P06401). Kind of assay: TOX21_PR_BLA_Followup_Antagonist_ratio: Tox21 HEK293 Progesterone Receptor (PR) Antagonism Beta-lactamase Follow-Up Assay, Ratio (AID 2283934).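 Note: PR-UAS-bla HEK293T cells stimulated with 1 nM R5020 agonist for 16 hr.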 Put shortly: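 Readout is the blue/green (ch2/ch1) substrate cleavage ratio after 2 hours at room temperature, following 16 hr co-treatment of PR-bla HEK293T cells with compound and 1nM promegestone. Multiplexed CellTiter-Glo viability flags cytotoxicity; DMSO baseline.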
PGR (gene 5241), sequence (P06401 whole entry, looked up): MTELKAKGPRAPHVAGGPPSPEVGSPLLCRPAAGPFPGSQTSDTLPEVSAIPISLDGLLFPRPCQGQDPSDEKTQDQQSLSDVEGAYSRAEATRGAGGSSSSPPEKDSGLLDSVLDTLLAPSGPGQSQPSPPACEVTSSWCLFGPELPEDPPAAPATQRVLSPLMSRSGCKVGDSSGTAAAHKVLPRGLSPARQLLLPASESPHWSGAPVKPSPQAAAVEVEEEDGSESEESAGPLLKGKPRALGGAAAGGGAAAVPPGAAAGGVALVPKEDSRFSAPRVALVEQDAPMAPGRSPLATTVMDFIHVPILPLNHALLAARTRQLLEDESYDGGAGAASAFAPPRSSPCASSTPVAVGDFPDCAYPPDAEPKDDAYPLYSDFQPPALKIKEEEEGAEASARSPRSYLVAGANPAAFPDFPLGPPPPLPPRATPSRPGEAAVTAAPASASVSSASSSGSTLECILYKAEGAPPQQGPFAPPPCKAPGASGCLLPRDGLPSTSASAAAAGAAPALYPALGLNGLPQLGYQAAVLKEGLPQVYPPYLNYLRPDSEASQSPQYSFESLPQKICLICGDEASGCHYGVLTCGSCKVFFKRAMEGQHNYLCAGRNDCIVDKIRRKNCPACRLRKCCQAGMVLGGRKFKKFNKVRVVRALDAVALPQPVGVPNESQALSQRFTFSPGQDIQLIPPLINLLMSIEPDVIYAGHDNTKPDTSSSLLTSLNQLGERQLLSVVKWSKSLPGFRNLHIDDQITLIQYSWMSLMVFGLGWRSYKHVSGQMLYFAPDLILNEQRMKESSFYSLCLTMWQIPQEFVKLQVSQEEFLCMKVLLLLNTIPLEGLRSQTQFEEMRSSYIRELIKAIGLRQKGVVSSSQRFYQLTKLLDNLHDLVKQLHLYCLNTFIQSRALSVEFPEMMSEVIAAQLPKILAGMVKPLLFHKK

Assay [12] is described as follows: TOX21_PR_BLA_Followup_Agonist_viability: Viability Assessment in the Tox21 HEK293 Progesterone Receptor (PR) Agonism Beta-lactamase Follow-Up Assay (AID 2283935).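 Note: signal loss means lower viability so actives are cytotoxic.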 The essentials:
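Run multiplexed with the beta-lactamase FRET read, this endpoint measures ATP by CellTiter-Glo luminescence (30 min, room temperature). PR-UAS-bla HEK293T cells received compound 6 hr after plating and were then incubated 16 hr at 37C in 2% stripped serum.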

The nature of assay [13]: TOX21_PR_BLA_Followup_Antagonist_viability: Viability Assessment in the Tox21 HEK293 Progesterone Receptor (PR) Antagonism Beta-lactamase Follow-Up Assay (AID 2283936).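 Note: cells exposed to compound with R5020 agonist for 16 h; hits lower the luminescence signal meaning cytotoxicity.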 Put shortly:
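PR-UAS-bla HEK293T cells in medium with 2% charcoal-stripped FBS were treated with compounds plus R5020 for 16 hr at 37C. After the beta-lactamase read, CellTiter-Glo was added to the same wells and luminescence read after 30 min at room temperature.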

Assay [14] has as its target PGR (gene 5241) (UniProt P06401). Kind of assay: TOX21_PR_LUC_Followup_Agonist: Tox21 HEK293 Progesterone Receptor (PR) Agonism Luciferase Follow-Up Assay (AID 2283937; active = hit-call score of the fitted dose curve at least 0.9, where 1 is the maximum; inactive = score below 0.9). The essentials:
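Agonism scored as luciferase induction over DMSO, read by ONE-Glo after 30 min at RT. Compounds were incubated 16 h at 37C on HEK293-PR-A-luc cells (3,000/well, pre-plated 5 h) previously grown 5 days in charcoal-stripped serum.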

For assay [15] the target is unchanged. Kind of assay: TOX21_PR_LUC_Followup_Antagonist: Tox21 HEK293 Progesterone Receptor (PR) Antagonism Luciferase Follow-Up Assay (AID 2283938).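 Note: curve fitted upward as signal gain over DMSO baseline despite antagonist label.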 Put shortly: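 Luminescence from ONE-Glo was measured 30 min after reagent addition, following 16 h exposure of HEK293-PR-A-luc cells (3,000/well, plated 5 h earlier) to DMSO-dissolved compounds at 37C; DMSO served as baseline.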

Assay [16] in a line: TOX21_PR_LUC_Followup_Agonist_viability: Viability Assessment in the Tox21 HEK293 Progesterone Receptor (PR) Agonism Luciferase Follow-Up Assay (AID 2283941).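 Note: loss of signal means cytotoxicity so actives lower viability.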 Put shortly:
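Cytotoxicity counter-readout in the PR-A luciferase reporter line HEK293, with 16 h compound exposure at 37C after cells were cultured in charcoal-stripped serum. Cellular ATP quantified by CellTiter-Glo luminescence.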

With `O=C1CCc2ccc(OCCCCN3CCN(c4cccc(Cl)c4Cl)CC3)cc2N1`, the result in [1], in [2], in assay [4], in assay [5], in [6] and in assay [8] was inactive. The AC50 in [3] and in [7] was 23 µM (active) throughout.

Consider `CN(Cc1cc(Br)cc(Br)c1N)C1CCCCC1`, for which the call in assay [1], in assay [2], in assay [4], in [5], in [6] and in [7] was inactive. Further, in assay [8], the outcome was inactive. Also, the AC50 in assay [3] is 39.5 µM (active).

Consider `Cc1c(N(C)CS(=O)(=O)O)c(=O)n(-c2ccccc2)n1C`, for which the molecule was classed as inactive in assay [1], in assay [2], in assay [3], in assay [4], in [5] and in assay [6]. Also, the molecule was called inactive in [7], in assay [8], in assay [9] and in [10].

Turning to `COCCCC/C(=N\OCCN)c1ccc(C(F)(F)F)cc1`, the call in assay [1], in assay [2], in [3], in assay [4], in assay [5] and in [6] was inactive. Besides, the call in assay [7] and in [8] was inactive.

As to `O=C(NOC[C@H](O)CO)c1ccc(F)c(F)c1Nc1ccc(I)cc1F`, the molecule was called inactive in assay [1], in assay [2], in assay [3], in assay [4], in assay [5] and in [6]. The molecule was called inactive in assay [7] and in assay [8].

`N#CCc1cccc(C(F)(F)F)c1`: the molecule was classed as inactive in assay [1], in [2], in assay [3], in assay [4], in assay [5] and in assay [6]. For the same molecule, the outcome in assay [7] and in [8] was inactive.

On to `NC(=O)C(=O)NN=Cc1ccc([N+](=O)[O-])o1`, for which the outcome in [1], in assay [3], in assay [4] and in [7] was inactive. Also, the AC50 in assay [2] is 39.8 µM (active); in [5], 42.3 µM (active); in assay [6] it was 37.1 µM (active); in assay [8] it was 41.8 µM (active).

Take `COc1cc(NC(C)CCCN)c2ncccc2c1` (stereo not drawn): the call in [1], in assay [2], in assay [3], in [4], in assay [5] and in assay [6] was inactive. The outcome in assay [7] and in assay [8] was inactive.

Regarding `O=C1c2c(O)cccc2[C@H]([C@@H]2O[C@H](CO)[C@@H](O)[C@H](O)[C@H]2O)c2cc(CO)cc(O)c21`, the outcome in assay [1], in [2], in assay [3], in assay [4], in assay [5] and in [6] was inactive. The outcome in [7] and in assay [8] was inactive.

Consider `CC(C)C[C@H](NC(=O)[C@H](Cc1ccccc1)NC(=O)c1cnccn1)B(O)O`, for which the AC50 in assay [1] was 283 nM (active) and 357 nM (active); in [2], 9.74 nM (active) and 12.9 nM (active); in assay [3], 318 nM (active) and 262 nM (active); in [4], 10.5 nM (active) and 14.1 nM (active); in assay [5], 128 nM (active) and 150 nM (active); in [6] it was 25.2 nM (active) and 15.7 nM (active). The AC50 in [7] is 554 nM (active) and 442 nM (active); in assay [8], 9.86 nM (active) and 13 nM (active); in the assay with PGR (gene 5241) [11], 0.168 µM (active); with PGR (gene 5241) [15] it was 0.0717 µM (active). Also, the call (in [12]; in [13]; with PGR (gene 5241) [14]; in assay [16]) was inactive.
